Among the data in ChEMBL document CHEMBL3988442, “University of Dundee, Small-Polar-MMV Screening Library” (2021) are Percent Effect values, retold here.

Design in all cases: scale not given: direction of the effect not stated beside the values
The target of assay [1] is Protein translocase subunit SecA (Escherichia coli (strain K12)) (UniProt P10408). The experiment in a line: Assay to Identify E. coli SecA ATPase Inhibitors. It is filed as functional. To be noted: 30 µM.
Assay [2] addresses T1, Ubiquitin-activating enzyme e1, putative (Leishmania donovani (strain BPK282A1)) (UniProt E9BSI1).
T1 sequence (whole entry): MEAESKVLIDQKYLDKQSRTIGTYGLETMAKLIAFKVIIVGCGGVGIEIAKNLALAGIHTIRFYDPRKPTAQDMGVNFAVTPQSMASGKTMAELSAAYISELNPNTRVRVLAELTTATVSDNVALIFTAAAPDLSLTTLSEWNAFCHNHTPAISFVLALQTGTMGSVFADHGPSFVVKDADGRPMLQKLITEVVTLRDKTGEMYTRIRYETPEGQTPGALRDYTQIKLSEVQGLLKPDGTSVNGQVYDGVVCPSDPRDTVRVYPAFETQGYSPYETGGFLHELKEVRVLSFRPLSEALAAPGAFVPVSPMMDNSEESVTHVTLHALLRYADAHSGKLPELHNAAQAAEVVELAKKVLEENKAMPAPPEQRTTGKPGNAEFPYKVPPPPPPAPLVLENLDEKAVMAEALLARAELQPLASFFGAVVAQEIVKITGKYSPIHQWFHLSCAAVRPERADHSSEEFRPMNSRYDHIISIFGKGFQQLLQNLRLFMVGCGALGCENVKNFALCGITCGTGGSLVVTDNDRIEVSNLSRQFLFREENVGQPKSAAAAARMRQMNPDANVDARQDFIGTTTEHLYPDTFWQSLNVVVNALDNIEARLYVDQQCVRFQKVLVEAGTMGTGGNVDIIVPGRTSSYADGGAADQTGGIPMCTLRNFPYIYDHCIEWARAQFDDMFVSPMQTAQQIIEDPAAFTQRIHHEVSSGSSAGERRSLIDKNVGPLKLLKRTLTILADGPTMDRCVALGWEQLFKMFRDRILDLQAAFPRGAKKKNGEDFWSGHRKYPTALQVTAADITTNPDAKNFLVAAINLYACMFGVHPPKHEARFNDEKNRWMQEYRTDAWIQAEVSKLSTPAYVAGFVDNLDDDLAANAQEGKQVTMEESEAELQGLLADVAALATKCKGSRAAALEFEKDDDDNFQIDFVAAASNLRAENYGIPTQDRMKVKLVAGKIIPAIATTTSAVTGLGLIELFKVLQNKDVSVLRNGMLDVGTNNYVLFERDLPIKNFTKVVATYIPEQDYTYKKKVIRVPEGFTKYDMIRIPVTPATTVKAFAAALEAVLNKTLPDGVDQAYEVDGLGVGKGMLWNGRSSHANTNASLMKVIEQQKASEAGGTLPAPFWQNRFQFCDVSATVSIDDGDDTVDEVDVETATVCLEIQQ
The assay can be described thus: Leishmania donovani Ubiquitin Activating Enzyme (LdE1). It is filed as functional. To be noted: 30 µM.

Assay [3] has as its target Sialic acid-binding Ig-like lectin 9 (Homo sapiens) (UniProt Q9Y336). The experiment in a line: Hs-Siglec9 ALPHAscreen SOP 20170721. The following applies: 10 µM.
A further assay relates to Trypanosoma cruzi. The assay can be described thus: Trypanosoma cruzi phosphomannomutase and mannose-1-phosphate guanylyltransferase assay. To be noted: 10 µM. It counts as functional.
Assay [4] deals with T2, Arginase-2, mitochondrial (Homo sapiens) (UniProt P78540).
T2 sequence (whole entry): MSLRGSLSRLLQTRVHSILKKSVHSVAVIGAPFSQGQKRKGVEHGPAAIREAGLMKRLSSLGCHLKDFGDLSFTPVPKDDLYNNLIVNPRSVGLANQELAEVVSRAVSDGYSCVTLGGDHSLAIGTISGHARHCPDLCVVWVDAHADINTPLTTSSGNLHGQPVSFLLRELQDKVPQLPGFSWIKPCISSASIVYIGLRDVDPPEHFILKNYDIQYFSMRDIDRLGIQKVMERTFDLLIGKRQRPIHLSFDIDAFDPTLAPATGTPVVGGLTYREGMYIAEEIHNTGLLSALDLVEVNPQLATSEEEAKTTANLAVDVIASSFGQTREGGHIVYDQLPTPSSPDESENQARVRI
The experiment in a line: in vitro enzyme assay to detect the production of urea directly proportional to the activity of Arginase II. Note: in the data most compounds retested in dose-response had high values. It counts as functional. The following applies: 33.3 µM.

Assay [5] concerns the target T3, Proteasome subunit beta (Trypanosoma cruzi) (UniProt O96673).
T3 sequence (whole entry): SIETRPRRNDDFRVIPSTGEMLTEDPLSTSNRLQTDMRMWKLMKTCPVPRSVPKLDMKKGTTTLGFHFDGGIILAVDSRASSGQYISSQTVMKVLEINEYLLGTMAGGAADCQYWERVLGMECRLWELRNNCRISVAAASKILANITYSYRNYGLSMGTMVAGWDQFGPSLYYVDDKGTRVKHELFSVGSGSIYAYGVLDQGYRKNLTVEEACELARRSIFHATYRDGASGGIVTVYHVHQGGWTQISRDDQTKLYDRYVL
The experiment in a line: Trypanosoma cruzi proteasome chymotrypsin-like activity (TcProtChymo) assay. Note: in the data most compounds retested in dose-response had high values. It counts as functional. To be noted: 9.37 µM.

The species entered for the next assay is Homo sapiens. The assay can be described thus: To identify inhibition of the IFN signalling (Jak-Stat) pathway via expression of an eGFP reporter gene under the control of an IFN-stimulated response element (ISRE) containing MxA promoter. To be noted: 30 µM. It counts as functional. (Reporter assays use an easily measured gene product as a stand-in for the process of interest.)

Assay [6] addresses T4, Tyrosyl-tRNA synthetase, putative (Trypanosoma cruzi (strain CL Brener)) (UniProt Q4DSP6).
T4 sequence (whole entry): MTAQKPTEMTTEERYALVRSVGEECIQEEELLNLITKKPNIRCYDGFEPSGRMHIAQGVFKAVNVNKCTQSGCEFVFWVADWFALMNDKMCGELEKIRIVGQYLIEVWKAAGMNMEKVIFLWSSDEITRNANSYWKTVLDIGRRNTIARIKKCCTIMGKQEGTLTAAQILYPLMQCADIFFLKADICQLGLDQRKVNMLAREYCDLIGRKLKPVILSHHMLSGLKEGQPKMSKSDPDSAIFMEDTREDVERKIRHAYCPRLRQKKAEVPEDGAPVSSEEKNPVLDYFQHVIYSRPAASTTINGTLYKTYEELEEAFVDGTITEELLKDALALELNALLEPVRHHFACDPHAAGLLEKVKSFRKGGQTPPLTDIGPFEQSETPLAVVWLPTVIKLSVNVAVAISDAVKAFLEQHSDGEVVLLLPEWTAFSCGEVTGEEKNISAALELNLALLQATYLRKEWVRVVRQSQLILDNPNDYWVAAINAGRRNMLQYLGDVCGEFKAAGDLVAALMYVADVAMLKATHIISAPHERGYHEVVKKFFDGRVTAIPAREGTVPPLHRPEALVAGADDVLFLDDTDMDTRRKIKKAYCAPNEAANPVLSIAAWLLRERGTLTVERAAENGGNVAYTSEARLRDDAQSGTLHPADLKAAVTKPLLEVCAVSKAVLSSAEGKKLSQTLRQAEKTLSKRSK
The experiment in a line: Trypanosoma cruzi tyrosyl tRNA synthetase (TcYRS) _High Tyrosine SOP. Note: in the data most compounds retested in dose-response had high values. It is filed as functional. The following applies: 30 µM.

The target of assay [7] is T4, Tyrosyl-tRNA synthetase, putative (Trypanosoma cruzi (strain CL Brener)). The experiment in a line: Trypanosoma cruzi tyrosyl tRNA synthetase (TcYRS) SOP. It is filed as functional. To be noted: 30 µM.
Assay [8] has as its target Chromo domain-containing protein 1 (Saccharomyces cerevisiae (strain ATCC 204508 / S288c) (Baker's yeast)) (UniProt P32657). The assay can be described thus: ScCHD-1 Enzyme Inhibition Assay. Note: in the data most compounds retested in dose-response had high values. It is filed as functional. The following applies: 30 µM.
The test system of another assay is N/A. The assay can be described thus: Trypanosoma cruzi proteasome luciferase counter-screen. It is filed as functional. The following applies: 9.37 µM. A general note: Counterscreens check selectivity or assay interference.

SMILES strings stand for the structures. “And” between values parts separate entries of the source, which are not always exact repeats. Identical values can stand only once. For some of these results: Results with a measured potency or affinity are listed apart.

Chain of Chromo domain-containing protein 1 (Saccharomyces cerevisiae (strain ATCC 204508 / S288c) (Baker's yeast)) (P32657 whole entry, the tested form may be a part): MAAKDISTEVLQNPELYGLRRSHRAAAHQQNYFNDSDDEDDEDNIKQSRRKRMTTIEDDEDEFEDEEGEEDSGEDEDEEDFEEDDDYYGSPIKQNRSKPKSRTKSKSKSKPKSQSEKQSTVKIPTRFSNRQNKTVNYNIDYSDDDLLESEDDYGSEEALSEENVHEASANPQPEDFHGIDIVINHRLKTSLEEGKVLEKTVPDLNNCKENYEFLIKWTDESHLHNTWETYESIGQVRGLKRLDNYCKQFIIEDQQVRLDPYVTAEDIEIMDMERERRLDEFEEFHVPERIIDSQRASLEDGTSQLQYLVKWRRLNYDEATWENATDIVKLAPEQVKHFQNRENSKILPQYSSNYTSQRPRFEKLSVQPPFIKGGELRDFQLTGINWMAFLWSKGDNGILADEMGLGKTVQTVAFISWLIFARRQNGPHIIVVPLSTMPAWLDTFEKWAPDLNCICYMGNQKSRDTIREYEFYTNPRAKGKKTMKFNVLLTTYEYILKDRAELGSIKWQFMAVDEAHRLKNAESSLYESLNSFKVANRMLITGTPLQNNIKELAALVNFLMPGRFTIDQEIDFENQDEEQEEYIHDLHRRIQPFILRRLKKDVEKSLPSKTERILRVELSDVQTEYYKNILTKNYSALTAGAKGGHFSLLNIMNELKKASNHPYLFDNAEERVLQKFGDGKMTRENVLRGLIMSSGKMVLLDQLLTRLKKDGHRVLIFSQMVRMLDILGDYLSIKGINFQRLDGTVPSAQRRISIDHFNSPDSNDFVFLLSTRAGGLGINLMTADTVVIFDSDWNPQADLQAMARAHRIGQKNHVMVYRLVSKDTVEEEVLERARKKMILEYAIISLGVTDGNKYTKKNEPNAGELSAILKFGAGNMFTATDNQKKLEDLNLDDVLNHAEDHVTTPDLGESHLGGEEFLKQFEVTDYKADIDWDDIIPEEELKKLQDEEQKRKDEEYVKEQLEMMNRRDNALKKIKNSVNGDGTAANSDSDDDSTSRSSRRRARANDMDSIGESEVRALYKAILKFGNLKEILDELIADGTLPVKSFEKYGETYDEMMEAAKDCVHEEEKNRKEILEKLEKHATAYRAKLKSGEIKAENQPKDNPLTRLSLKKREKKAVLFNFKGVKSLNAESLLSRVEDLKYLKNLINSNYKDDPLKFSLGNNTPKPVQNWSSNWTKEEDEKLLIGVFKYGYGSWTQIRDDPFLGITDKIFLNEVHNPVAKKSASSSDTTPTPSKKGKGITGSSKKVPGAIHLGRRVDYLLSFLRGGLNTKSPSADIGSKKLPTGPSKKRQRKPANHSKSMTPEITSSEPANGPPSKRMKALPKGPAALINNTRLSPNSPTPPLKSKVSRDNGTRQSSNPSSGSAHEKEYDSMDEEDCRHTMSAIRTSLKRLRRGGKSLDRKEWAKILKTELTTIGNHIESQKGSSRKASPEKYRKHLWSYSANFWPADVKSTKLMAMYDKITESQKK
Chain of Protein translocase subunit SecA (Escherichia coli (strain K12)) (P10408 whole entry): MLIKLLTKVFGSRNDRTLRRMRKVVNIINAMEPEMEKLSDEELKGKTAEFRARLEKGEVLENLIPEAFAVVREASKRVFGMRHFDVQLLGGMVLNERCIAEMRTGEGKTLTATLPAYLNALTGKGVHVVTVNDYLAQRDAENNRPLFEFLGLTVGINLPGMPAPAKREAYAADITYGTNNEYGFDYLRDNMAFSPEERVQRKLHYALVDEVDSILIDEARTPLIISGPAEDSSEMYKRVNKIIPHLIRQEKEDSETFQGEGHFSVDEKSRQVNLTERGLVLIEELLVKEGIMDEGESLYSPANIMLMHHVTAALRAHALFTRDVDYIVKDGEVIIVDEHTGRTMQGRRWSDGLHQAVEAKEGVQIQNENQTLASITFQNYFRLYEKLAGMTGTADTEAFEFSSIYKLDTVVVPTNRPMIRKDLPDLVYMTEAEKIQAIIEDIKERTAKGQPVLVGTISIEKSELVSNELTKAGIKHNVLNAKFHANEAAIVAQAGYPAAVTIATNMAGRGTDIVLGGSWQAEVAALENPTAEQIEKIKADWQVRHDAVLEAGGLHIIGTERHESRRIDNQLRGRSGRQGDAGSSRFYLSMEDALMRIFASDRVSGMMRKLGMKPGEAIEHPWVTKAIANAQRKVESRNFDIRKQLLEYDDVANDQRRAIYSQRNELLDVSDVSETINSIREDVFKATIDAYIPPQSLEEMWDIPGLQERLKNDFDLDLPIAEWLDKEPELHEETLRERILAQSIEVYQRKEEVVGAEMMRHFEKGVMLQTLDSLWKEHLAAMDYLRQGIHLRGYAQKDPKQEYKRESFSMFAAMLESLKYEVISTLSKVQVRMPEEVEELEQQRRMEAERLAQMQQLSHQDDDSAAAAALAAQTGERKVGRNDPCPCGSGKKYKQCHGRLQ
Chain of Sialic acid-binding Ig-like lectin 9 (Homo sapiens) (Q9Y336 whole entry): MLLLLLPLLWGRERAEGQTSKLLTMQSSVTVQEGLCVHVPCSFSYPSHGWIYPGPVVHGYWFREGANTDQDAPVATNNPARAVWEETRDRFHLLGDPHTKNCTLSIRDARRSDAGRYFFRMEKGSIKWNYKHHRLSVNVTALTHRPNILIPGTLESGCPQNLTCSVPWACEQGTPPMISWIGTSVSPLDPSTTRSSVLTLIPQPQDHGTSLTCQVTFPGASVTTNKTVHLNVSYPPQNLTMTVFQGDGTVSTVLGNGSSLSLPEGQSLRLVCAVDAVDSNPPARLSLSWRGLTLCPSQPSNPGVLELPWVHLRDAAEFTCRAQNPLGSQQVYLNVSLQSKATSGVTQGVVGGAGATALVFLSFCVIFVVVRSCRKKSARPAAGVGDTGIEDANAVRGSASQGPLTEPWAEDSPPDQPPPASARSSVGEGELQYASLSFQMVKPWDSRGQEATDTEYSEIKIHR

With `CC(C)(C)c1cn2nc(N3CCC[C@@H]3CO)sc2n1`, the Percent Effect was -2.65% in [1]; 10.3% in assay [2]; -1.69% in assay [3]; -0.282% in the assay on Trypanosoma cruzi; 2.87% in assay [4]; 6.57% in assay [5]. In addition, the Percent Effect in the assay listed under Homo sapiens is 2.26%; in assay [6], 2.39%; in assay [7] it was 13.2%; in assay [8], -0.0525%.

For the compound `Cc1ccc(C(=O)N2CCCS2(=O)=O)cc1Cl`, the Percent Effect in [1] was -1.08%; in assay [2], 5.33%; in assay [3], -1.7%; in the assay on Trypanosoma cruzi, -4.62%; in assay [4] it was 3.1%; in assay [5], 3.99%. The Percent Effect is -6.01% in the assay filed under Homo sapiens, 0.526% in assay [6], 0% in assay [7] and -6.7% in assay [8].

Turning to `NC(=O)c1cc(NC(=O)NCCc2cc(F)cc(F)c2)ccc1F`, the Percent Effect in [1] was -0.0438%; in assay [2], 10.4%; in [3], 8.44%; with Trypanosoma cruzi, 0.56%; in [4], -2.66%; in assay [5], 5.26%. For the same compound, the Percent Effect in the assay filed under Homo sapiens is -4.36%; in assay [6], 5.88%; in assay [7] it was 23.5%; in [8], -11.6%.

As to `COCC(=O)N1CCC(c2cc(C(F)(F)F)n3ccnc3n2)CC1`, the Percent Effect is -4.74% in [1]; 17.3% in [2]; 7.36% in assay [3]; 3.75% in the assay with Trypanosoma cruzi; 0.885% in assay [4]; 9.85% in assay [5]. Moreover, the Percent Effect in the assay filed under Homo sapiens was 5.45%; in assay [6], 3.17%; in assay [7], 15%; in assay [8] it was -24.5%.

For `Cc1ccc(CN2CCC(c3nnc(CN4CCCCC4)n3C)CC2)o1`, the Percent Effect in [1] is -5.23%; in assay [2], 0%; in assay [3] it was 2.13%; in the assay on Trypanosoma cruzi, -0.873%; in assay [4], -0.35%; in [5], 5.99%. Besides, the Percent Effect in the assay filed under Homo sapiens was 1.11%; in assay [6], 1.6%; in assay [7], 4.88%; in assay [8], 3.06%.

On to `Cc1cc(-c2nn(C)c(Cl)c2CN2CCOCC(O)C2)no1` (stereo not given), for which the Percent Effect in assay [1] was -4.83%; in assay [2], 13.5%; in [3] it was 10%; in the assay on Trypanosoma cruzi, 4.37%; in assay [4] it was 15.7%; in assay [5] it was 13%. Besides, the Percent Effect in the assay listed under Homo sapiens was 15.5%; in [6], 2.66%; in assay [7] it was 17.1%; in assay [8], -4.79%.

As to `COc1ncccc1CNC(=O)NCCNC(=O)c1ccco1`, the Percent Effect was -2.62% in [1]; 13.3% in assay [2]; -3.85% in [3]; 6.83% in the assay with Trypanosoma cruzi; 1.33% in assay [4]; 16% in assay [5]. Besides, the Percent Effect was 18.4% in the assay listed under Homo sapiens, 4.74% in [6], 12.8% in [7] and -6.18% in assay [8].

On to `OC(CNCCn1cccn1)c1ccc(F)c(F)c1` (stereo not given), for which the Percent Effect in [1] was 1.48%; in assay [2], 16%; in assay [3], -2.24%; in the assay with Trypanosoma cruzi, 2.81%; in assay [4], 1.33%; in assay [5], 19.8%. Besides, the Percent Effect was 18.7% in the assay filed under Homo sapiens, 4.74% in assay [6], 12.8% in assay [7] and -8.38% in [8].

Turning to `COc1ccccc1OC1CCN(Cc2cnc(N(C)C)nc2)CC1`, the Percent Effect in assay [1] was -8.85%; in [2] it was 0%; in assay [3], 3.25%; in the assay on Trypanosoma cruzi it was -1.84%; in [4], -3.15%; with N/A, 13.7% and 17.2%. Also, the Percent Effect in the assay filed under Homo sapiens was 1.97%; in assay [6], 3.72%; in assay [7], 9.76%; in [8], -4%.

For the compound `CC(C)NC(=O)[C@@H](NC(=O)N1CCN(c2ccc(Cl)cc2)CC1)C(C)C`, the Percent Effect was -9.49% in assay [1]; -5.41% in assay [2]; -0.377% in assay [3]; -3.78% in the assay with Trypanosoma cruzi; -3.85% in assay [4]; 12.2% in assay [5]. Also, the Percent Effect is 31.6% in the assay filed under Homo sapiens, 0.532% in assay [6], -4.88% in assay [7] and -2.5% in [8].
